Consider 60 compounds from PubChem BioAssay AID504332 (National Center for Advancing Translational Sciences (NCATS), 2011).

The campaign covered roughly 350,000 compounds. About 31,000 (8.9%) were called active. Inconclusive results (about 15%) are left out. What follows is part of a selection rich in actives, with near analogues and random picks from the rest. A call without a number means that no potency is given here. Values without a mark were called inactive. Calls follow the shape of the dose curve; as a rule, active = well fitted inhibition curve with a large enough effect; inconclusive = small, poorly fitted or top-dose-only effect; inactive = no such curve, though single readings can be large or run the other way.
Potency is read from the fitted curve at half-maximal effect.

Sequence of Histone-lysine N-methyltransferase EHMT2 (Homo sapiens) (Q96KQ7 913-1193 limits assumed): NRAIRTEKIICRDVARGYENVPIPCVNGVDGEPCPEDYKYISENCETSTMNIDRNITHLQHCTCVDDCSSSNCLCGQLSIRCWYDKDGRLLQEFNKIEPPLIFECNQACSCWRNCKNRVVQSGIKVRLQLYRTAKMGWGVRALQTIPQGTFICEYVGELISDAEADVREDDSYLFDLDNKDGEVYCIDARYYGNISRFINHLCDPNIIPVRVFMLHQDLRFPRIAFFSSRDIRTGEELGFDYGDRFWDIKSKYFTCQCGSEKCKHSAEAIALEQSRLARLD

The experiment deals with Histone-lysine N-methyltransferase EHMT2 (Homo sapiens) (UniProt Q96KQ7). Kind of experiment: qHTS Assay for Inhibitors of Histone Lysine Methyltransferase G9a. Also: nearly all actives have a fitted effect of over 75% in size. The note with it: G9a H3K9 monomethylation, AlphaScreen, 2 h; series mostly up to 59 µM. An outline of the steps:
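Using a bead-based AlphaScreen, monomethylated H3K9 product from 2 h room-temperature reactions (G9a 20 nM, peptide 500 nM, SAM 20 uM) was detected with 0.5 ug/mL rabbit anti-H3K9me1 antibody.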
Background: qHTS replaces the single test concentration by a dilution series.
Regarding `O=C(CN1CCN(c2ccc(O)cc2)CC1)Nc1ccc(-c2ccccc2)cc1`, the Potency was 11.2 µM (active).

For the compound `CCN(CC)c1ccc(S(=O)(=O)N2CCCCC2)cc1NC(=O)C1=COCCO1`, the activity, negative = inhibition was -30.4% [at 102 µM].

Take `CCCc1cc(=O)[nH]c(SCC(=O)c2c(N)n(CC(C)C)c(=O)n(C)c2=O)n1`: the Potency entry was “inactive”.

As for `Cc1cc(C)cc(-n2c(SCC(=O)NCC3CCCO3)nc3c([nH]c4ccccc43)c2=O)c1` (stereo not given), the Potency result is “inactive”.

In the case of `CCOc1ccc(CNC(=O)CCc2c(C)nn(-c3ccc(N4CCCCC4)nn3)c2C)cc1`, the Potency entry was “inactive”.

Turning to `Cc1cccc(CC(=O)Nc2cccc(-c3cn4cccnc4n3)c2)c1`, the Potency entry is “inactive”.

In the case of `O=C1CN(C(=O)COc2c(Cl)cccc2Cl)c2ccccc2N1`, the activity, negative = inhibition was -3.18% [at 102 µM].

For `COC(=O)CNC(c1ccccc1Cl)c1cc(Br)ccc1NC(=O)CCN1CCOCC1` (stereo not given), the Potency was 39.8 µM (active).

For `COc1ccc(-c2nc(CN3CCN(c4ncccn4)CC3)c(C)o2)cc1C`, the Potency entry was “inactive”.

With `CCCCNC(=O)CCNC(=O)c1ccc(C(C)(C)C)cc1`, the Potency result was “inactive”.

With `O=C(Nc1ccc(S(=O)(=O)N2CCc3ccccc3C2)cc1)c1ccccc1`, the activity, negative = inhibition is 46.5% [at 12.7 µM].

With `O=C(CN1CCN(S(=O)(=O)/C=C/c2ccccc2)CC1)NC(=O)NCc1ccco1`, the Potency was 20 µM (active).

For the compound `CCc1nc(C)cn1S(=O)(=O)c1cc(OC)c(C)cc1C`, the Potency was 44.7 µM (active).

Turning to `O=c1ccc(S(=O)(=O)N2CCCC2)cn1Cc1nc(-c2ccccc2)no1`, the activity, negative = inhibition was -6.5% [at 2.33 µM].

With `CCc1ccccc1OCC(=O)Nc1ccc2c(c1)OCCO2`, the activity, negative = inhibition was -6.66% [at 102 µM].

In the case of `O=[N+]([O-])c1cccc(/C([O-])=C(/C(=S)Nc2ccccc2F)[n+]2ccccc2)c1`, the Potency was 28.2 µM (active).

In the case of `COc1ccccc1CNC(=O)CSc1nc(=O)n(Cc2ccncc2)c2c1CCC2`, the Potency result was “inactive”.

On to `Cc1oc2ncn(CC(C)C)c(=O)c2c1C(=O)N1CCN(c2ccccc2F)CC1`, for which the Potency result was “inactive”.

`COc1ccc(CCNS(=O)(=O)c2cccc([N+](=O)[O-])c2)cc1`: the Potency entry was “inactive”.

Regarding `CCOc1ccc(CN2CCN(Cc3c[nH]c4ccccc34)CC2)cc1`, the activity, negative = inhibition is 25.4% [at 2.33 µM].

For the compound `Fc1ccc(Nc2nnns2)cc1`, the Potency is 10 µM (active).

Regarding `COc1ccc(-c2nnc3ccc(SCc4ccccc4)nn23)cc1`, the Potency was 70.8 µM (active).

Regarding `O=C(Nc1cccc([N+](=O)[O-])c1)N1CCc2ccccc2C1`, the Potency entry was “inactive”.

With `COCCNC(=S)N/N=C/c1c(C)[nH]c2ccccc12`, the Potency result was “inactive”.

For the compound `CCOC(=O)CSc1nnc(CNc2nc(-c3ccccc3)cs2)n1C`, the activity, negative = inhibition is 2.05% [at 12.7 µM].

As to `Cc1ccc(S(=O)(=O)N(C)CC(=O)NCC(c2ccc(F)cc2)N2CCOCC2)cc1` (stereo not given), the activity, negative = inhibition is 19.1% [at 12.7 µM].

In the case of `COc1cccc(OCCn2c(-c3ccc(Br)cc3)nc3ccccc3c2=O)c1`, the Potency result was “inactive”.

As to `O=C(OCC(=O)N1CCOCC1)c1ccc2ccccc2c1`, the Potency result is “inactive”.

On to `Nc1nc(SCC(=O)Nc2ccc(Cl)cc2C(F)(F)F)n[nH]1`, for which the Potency result is “inactive”.

Turning to `CCOC(=O)c1cccc(NC(=O)CCc2nnc3ccc(N4CCOCC4)nn23)c1`, the Potency result is “inactive”.

Take `COc1cc(OC)cc(C(=O)NNC(=O)CNC(=O)c2ccc(Br)o2)c1`: the Potency result is “inactive”.

In the case of `Cc1cc(NC(=O)CSc2nnc(Nc3ccccc3F)s2)no1`, the Potency result is “inactive”.

As for `COc1ccc(NC(=O)CCCc2nnc3n(CCC(C)C)c(=O)c4sccc4n23)c(OC)c1`, the Potency result was “inactive”.

For the compound `S=c1[nH]c2ccccc2c2ccccc12`, the Potency is 8.91 µM (active).

For `O=C1c2cccc3cc(Br)cc(c23)C(=O)N1Nc1ccccc1`, the Potency entry was “inactive”.

In the case of `C/C(=N/Nc1nc(-c2ccccc2)c(CC(=O)O)s1)c1ccccc1`, the Potency is 1.78 µM (active).

`CS(=O)(=O)c1ccc2nc(NC(=O)c3ccc(N4CCCC4=O)cc3)sc2c1`: the Potency result is “inactive”.

`Cc1ccccc1-c1nnc(SCC(=O)NCc2ccc3c(c2)OCO3)n1C`: the activity, negative = inhibition was -10.1% [at 12.7 µM].

Consider `Cc1ccc(S(=O)(=O)N2CCC(C(=O)OCC(=O)N3CC(=O)Nc4ccccc43)CC2)cc1`, for which the Potency result was “inactive”.

As to `Cc1ccc(C(c2sc3nc(C)nn3c2O)N2CCN(c3ccccc3)CC2)cc1` (stereo not given), the activity, negative = inhibition was 15.6% [at 12.7 µM].

`O=C(COC(=O)c1ccccc1C(=O)N1CCN(c2ccccc2)CC1)NCc1ccccc1`: the Potency entry is “inactive”.

Turning to `Cc1nc2ccccc2c(=O)n1-c1ccc(NS(=O)(=O)c2ccc(F)cc2F)cc1`, the Potency entry is “inactive”.

Regarding `CC(=O)N1CCN(C(=O)c2cc(-c3ccc(Cl)s3)nc3ccccc23)CC1`, the Potency result is “inactive”.

For `CC(CC(=O)Nc1cc(C(F)(F)F)ccc1Cl)c1ccccc1` (stereo not given), the Potency entry was “inactive”.

On to `S=C(NCCc1ccccc1)N1CCCCC1`, for which the Potency result was “inactive”.

Turning to `COc1ccc(NC(=O)c2c(C)oc3c2CCCC3)cc1`, the Potency entry is “inactive”.

As for `COc1cccc(/C=C/C(=O)OCC(=O)N2CCCc3ccccc32)c1`, the Potency result was “inactive”.

On to `CC(C)C(c1nnnn1C1CCCCC1)N1CCN(C(=O)c2ccco2)CC1` (stereo not given), for which the Potency result is “inactive”.

`Cc1cc(C)n2nc(C(=O)N3CCN(Cc4ccc5c(c4)OCO5)CC3)nc2n1`: the Potency entry is “inactive”.

Take `Cc1ccc(NC(=O)c2csc3c2CCCC3)cc1`: the Potency result is “inactive”.

As to `COc1ccc(-c2nc3ccccc3s2)cc1NC(=O)COc1ccccc1C`, the Potency entry was “inactive”.

Consider `COc1ccccc1CNC(=O)CCCN1C(=O)NC2(CCCC2)C1=O`, for which the activity, negative = inhibition is -40.6% [at 102 µM].

Take `COc1ccc(C(=O)c2oc3ccccc3c2NC(=O)COc2cccc(C)c2)cc1`: the Potency result was “inactive”.

As for `O=C1CCN(C(=S)NCCc2ccccc2)CC1`, the Potency entry was “inactive”.

Take `CN(CC#CCC(c1ccccc1)c1ccccc1)C(C)(C)C`: the Potency result was “inactive”.

In the case of `Cc1cccc2sc(N(CCCN(C)C)C(=O)CCS(=O)(=O)c3ccccc3)nc12`, the Potency is 22.4 µM (active).

Consider `NS(=O)(=O)c1ccc(NC(=S)NNC(=O)c2cccs2)cc1`, for which the Potency is 8.91 µM (active).

With `NC(=O)c1ccsc1NC(=O)COC(=O)COc1ccc(C=O)cc1`, the activity, negative = inhibition was -1.54% [at 12.7 µM].

Take `COc1ccc(NC(=O)c2sc3nc[nH]c(=O)c3c2C)cc1`: the Potency entry was “inactive”.

`Cc1csc2nc(COc3ccc(NC(=O)COc4ccccc4)cc3)cc(=O)n12`: the Potency entry is “inactive”.
